# Data reported in paper PMC4336329 (PLoS ONE, 2015).
# Out of some 310,000 compounds screened, about 14,000 (4.5%) showed an effect of 50% or more. Effects have a minus sign here. The sample holds strong results, similar compounds and a random draw of the others, so the mix is not that of the screen.
# Biological target: human ether-à-go-go-related gene (hERG) potassium channel (human, UniProt Q12809)
# Assay: primary screen, population patch clamp on CHO cells stably expressing hERG; higher = less effect of the substance
# 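Further: peak tail current of the secondary pulse compared with the same well before compound.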
# Chain of human ether-à-go-go-related gene (hERG) potassium channel (Q12809 whole entry, looked up): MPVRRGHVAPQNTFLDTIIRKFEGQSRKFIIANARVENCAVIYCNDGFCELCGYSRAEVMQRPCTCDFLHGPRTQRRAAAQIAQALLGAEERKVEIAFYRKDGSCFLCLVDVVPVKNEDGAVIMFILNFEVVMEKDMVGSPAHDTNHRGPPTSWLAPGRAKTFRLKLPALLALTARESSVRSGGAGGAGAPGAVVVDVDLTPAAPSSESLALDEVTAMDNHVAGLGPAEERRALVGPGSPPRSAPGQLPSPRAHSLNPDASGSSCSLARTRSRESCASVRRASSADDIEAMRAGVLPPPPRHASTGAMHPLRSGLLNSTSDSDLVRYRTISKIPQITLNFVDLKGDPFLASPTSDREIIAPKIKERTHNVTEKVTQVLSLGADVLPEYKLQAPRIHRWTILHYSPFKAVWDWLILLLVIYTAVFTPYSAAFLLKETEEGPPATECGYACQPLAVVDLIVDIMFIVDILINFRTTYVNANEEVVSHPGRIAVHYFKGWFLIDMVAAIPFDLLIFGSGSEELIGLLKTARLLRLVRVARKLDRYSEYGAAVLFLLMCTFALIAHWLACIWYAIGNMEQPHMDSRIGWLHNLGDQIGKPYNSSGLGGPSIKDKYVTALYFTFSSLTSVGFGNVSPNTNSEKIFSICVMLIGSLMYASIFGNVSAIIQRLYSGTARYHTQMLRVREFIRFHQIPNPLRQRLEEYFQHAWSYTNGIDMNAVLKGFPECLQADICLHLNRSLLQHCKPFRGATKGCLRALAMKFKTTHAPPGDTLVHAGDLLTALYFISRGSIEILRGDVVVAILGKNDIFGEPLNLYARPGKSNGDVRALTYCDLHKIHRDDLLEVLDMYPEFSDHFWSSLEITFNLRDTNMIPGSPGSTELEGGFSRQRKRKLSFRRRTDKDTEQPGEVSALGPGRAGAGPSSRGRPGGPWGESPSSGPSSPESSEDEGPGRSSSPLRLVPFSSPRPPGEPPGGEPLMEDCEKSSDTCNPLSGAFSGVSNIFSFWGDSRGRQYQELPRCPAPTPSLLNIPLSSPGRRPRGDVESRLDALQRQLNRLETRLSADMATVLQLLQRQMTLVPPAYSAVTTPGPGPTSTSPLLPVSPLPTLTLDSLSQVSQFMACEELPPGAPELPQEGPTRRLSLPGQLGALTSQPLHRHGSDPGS
row,SMILES,"hERG current change (%, negative = inhibition) at 10uM [%]"
1,CC(C)(C)N(Cc1cc2ccccc2[nH]c1=O)C(=O)c1ccco1,8.21
2,CN1c2ccccc2C(O)=C(C(=S)Nc2ccccc2)S1(=O)=O,22.7
3,CCOCCCNC(=S)N1CCCN(c2nc3cc(C)ccc3cc2C#N)CC1,-30.9
4,COc1ccc(N2CCN(CCNC(=O)c3c(C)cc(=O)oc3C)CC2)cc1,-12.2
5,O=C(CC(=O)N1CCN(c2ccccn2)CC1)Nc1ccc2nc3n(c(=O)c2c1)CCCCC3,-17.9
6,O=C(COc1ccc([N+](=O)[O-])cc1)N1CCc2ccccc2C1,-54.5
7,O=C(NCC1CCCO1)C(c1ccc(F)cc1)N(Cc1ccc(F)cc1)C(=O)Cn1nnc(-c2cccs2)n1 (stereo not drawn),-10.9
8,O=C1NC(=O)C2(CCC(C(=O)O)C2)N1 (stereo not drawn),19.3
9,CC(CCN1CCN(c2ccc(F)cc2)CC1)c1ccccc1 (stereo not drawn),-64.3
10,Cl.O=[N+]([O-])c1ccccc1OCCCN1CCc2ccccc2C1,-49.7
11,CCOC(=O)c1sc2nc(NC(=O)C(C)(C)C)sc2c1C,-11.7
12,CCOC(=O)C1CCN(C(=O)COC(=O)Cc2ccc(Cl)cc2)CC1,-22.7
13,CCOC(=O)C1CCN(Cc2ccc(OC)cc2OC)CC1,-45.2
14,COc1cccc(-c2nnc(SCc3nc4ccccc4s3)n2C)c1,-29
15,Cc1ccc(C(=O)NCc2ccccc2CN2CCCC2)cc1S(=O)(=O)N1CCOCC1,-61.4
16,CC(=O)c1ccc(N2CCN(S(=O)(=O)c3ccc4ccccc4c3)CC2)cc1,3.28
17,CC(C)CN=CC1=C(O)c2ccccc2C1=O,-71.4
18,CCOc1ccc(C(=O)N2CCCC2)cc1OC,-14.7
19,Cc1nc(C(=O)NNC(=O)c2ccc(Cl)cc2)c(C(F)(F)F)o1,7.36
20,COc1ccc(C2C3=C(CC(C)(C)CC3=O)Oc3ncn(Cc4ccccc4)c(=N)c32)cc1 (stereo not drawn),-55.5
21,c1ccc2c(N3CCCCC3)nc(N3CCCCC3)nc2c1,-39.1
22,O=C(c1ccc2c(c1)OCO2)C1CCCN(C(=O)Nc2ccc(F)cc2F)C1 (stereo not drawn),-30
23,CCOC(=O)c1c(C)nc2ccccc2c1-c1ccccc1.Cl,-30.8

row,SMILES,"hERG current change (%, negative = inhibition) at 10uM [%]"
1,O=C(CN1CCCCCC1)Nc1ccc(S(=O)(=O)N2CCCCC2)cc1,-38.7
2,Cc1csc2c(N3CCN(C(=O)Nc4ccccc4)CC3)ncnc12,-25.4
3,Cc1c(C(=O)Nc2nnc(C(F)(F)F)s2)oc2ccccc12,13.1
4,COc1cc2c(=O)n(CC3CCCO3)c(=O)n(CC(=O)Nc3ccccc3)c2cc1OC (stereo not drawn),-2.85
5,c1ccc2c(c1)CCCN2Cc1nnnn1C1CCCC1,-3.84
6,COc1cccc2c(Cl)c(CCCl)c(C)nc12,10.2
7,COc1ccccc1-c1coc2c(CN3CCCCC3C)c(O)ccc2c1=O (stereo not drawn),6.44
8,COc1ccc(CN2CCN(Cc3cc4ccccc4o3)CC2CCO)c(F)c1 (stereo not drawn),-60.9
9,Cc1ccc2cc(CN(CC3CCCO3)C(=S)NCc3ccco3)c(=O)[nH]c2c1C (stereo not drawn),-40.8
10,CCCCN(C)Cc1c(C)[nH]c2c(ccc3ccccc32)c1=O,-73.6
11,Cc1ccc(N(CC(=O)N/N=C/c2cccs2)S(C)(=O)=O)cc1,-3.64
12,C=CCN(CC=C)Cc1c(O)ccc2c(=O)c(-c3ccccc3)coc12,-16.9
13,Cc1c(CN2CCN(C)C(CCO)C2)[nH]c2c(Cl)cccc12 (stereo not drawn),-42
14,CCCCCNCc1ccc(OCc2ccc(Cl)nc2)c(OC)c1,-45.8
15,CC(C)Cc1ccc(S(=O)(=O)N2CCN(C(=O)c3ccco3)CC2)cc1,-11.1
16,Cc1[nH]n(-c2cccc([N+](=O)[O-])c2)c(=O)c1-c1ccccc1,15.8
17,Cc1cc(N2CCN(S(=O)(=O)c3ccc(Cl)cc3)CC2)c2ccccc2n1,-77.8
18,O=C(NN(CC(O)COc1ccccc1)CC(O)COc1ccccc1)c1ccccc1 (stereo not drawn),-66.1
19,Cc1cc(F)ccc1N1CCC(N2CCN(C)C(CCO)C2)CC1 (stereo not drawn),22.1
20,O=[N+]([O-])c1ccc(N2CCN(c3ccc(F)cc3)CC2)cn1,-48.7
21,COc1ccc(Cl)cc1NC(=S)NC(=O)c1ccco1,-31.5
22,O=C(Oc1ccc([N+](=O)[O-])cc1)N1CCC(N2CCCCC2)CC1,-65.4
23,CC(C)CCn1c(=O)c2ccccc2n2c(CN3CCCC3)nnc12,-2.3

row,SMILES,"hERG current change (%, negative = inhibition) at 10uM [%]"
1,Cc1cc(C(=O)Nc2cccc(C)c2C)n(-c2ccccc2)n1,-11.7
2,CC(=O)N(Cc1cccnc1)c1cccc(-c2nc3ccccc3s2)c1,-51.1
3,Cc1cc(NCCCn2ccnc2)n2ncc(-c3ccc(Cl)cc3)c2n1,-68
4,Cc1nc([N+](=O)[O-])c(N2CCN(Cc3ccccc3)CC2)n1Cc1ccccc1,-64.3
5,COCCCn1c(=NC(C)=O)c(C#N)cc2c(=O)n3cccc(C)c3nc21,-49.7
6,CC1(C)CC(CNCCC(c2ccc(F)cc2)c2ccco2)CCO1 (stereo not drawn),-62.5
7,CC1(C)CC(=O)C=C(NCCN2CCNCC2)C1,-2.18
8,CC(C(=O)NCc1ccc(Cl)cc1)n1cccc1C(=O)c1ccccc1 (stereo not drawn),-21.4
9,Cc1cc(C)cc(C(=O)NCCn2cc(SCC(=O)N3CCOCC3)c3ccccc32)c1,-9.88
10,Cc1nc2scc(-c3cccs3)c2c(=O)n1CC(=O)O,5.83
11,CN(Cc1ccccc1)Cc1c(O)ccc2ccccc12,7.65
12,O=C(NC1CCC(=O)N(CCOc2ccccc2)CC1)OCc1ccccc1 (stereo not drawn),-30.2
13,COCCCNC(=O)CSc1nc2ccccc2c(=O)n1Cc1ccc2c(c1)OCO2,12.4
14,CCN(CC)CCNC(=O)c1c(C)n(-c2ccccc2)c2cc(Br)c(OC)cc12,-51.5
15,CCn1c(=O)cc(OCC(=O)NCc2ccco2)c2ccccc21,0.766
16,Cl.O=C(C1CCN(S(=O)(=O)c2cccs2)CC1)N1CCN(Cc2ccccc2)CC1,3.79
17,COc1ccc(OC)c(NC(=S)N2CCN(C/C=C/c3ccccc3)CC2)c1,-33
18,CCOC(=O)c1cc(-c2ccccc2C)nn1CC1CC(c2ccc(OC)cc2)=NO1 (stereo not drawn),3.54
19,NC(=O)c1cccnc1Nc1cccc(F)c1,-4.36
20,COC(=O)C(NC(C)=O)(Nc1nc2c(s1)CCCC2)C(F)(F)F (stereo not drawn),-4.29
21,COc1ccc(N2CCN(C(=O)c3ccc(Cl)c(S(=O)(=O)N4CCCC4)c3)CC2)cc1,-31.6
22,CCOc1ccc2oc(-c3ccccc3)c(C(=O)N3CCN(C)CC3)c2c1,-9.67
23,O=P(CCN1CCCCC1)(c1ccccc1)c1ccccc1,-5.98

row,SMILES,"hERG current change (%, negative = inhibition) at 10uM [%]"
1,CCOC(=O)CNC(=O)CSc1nnc(-c2cccc(OC)c2)n1CC,7.24
2,Cc1ccc(-n2c3c(cc(C(=O)O)c2=O)C(=O)CC(C)(C)C3)cc1,19.2
3,O=C(CN1CCN(Cc2ccccc2Cl)CC1)N/N=C/C=C\c1ccccc1[N+](=O)[O-],-76.2
4,COc1cccc(NC(=O)Cc2cccs2)c1,14.4
5,CCCCN(C(=O)CN1CC(C)OC(C)C1)c1c(N)n(CC(C)C)c(=O)[nH]c1=O (stereo not drawn),9.06
6,CC(C(=O)c1ccccc1)n1cnc2ccccc2c1=O (stereo not drawn),-2.46
7,CCN1CCN(C(CNS(=O)(=O)c2ccc(C)cc2)c2cccnc2)CC1 (stereo not drawn),-35.9
8,CN1/C(=C\C(=S)NC(=O)c2ccccc2Cl)C(C)(C)c2ccccc21,23.6
9,O=C(Nc1ccccc1N1CCN(C(=O)c2ccccc2)CC1)c1cccc(Cl)c1,-67.8
10,CCOc1ccc(S(=O)(=O)N2CCN(C(=S)NCc3ccccc3)CC2)cc1,-18.2
11,O=C(CN1CCN(Cc2ccccc2)CC1)N/N=C/C=C/c1ccccc1[N+](=O)[O-],-74.2
12,O=C(CCn1c(=O)oc2ccccc21)NCCCN1CCOCC1,16.9
13,COc1cccc(OC)c1C(=O)Nc1ccccc1N1CCCC1,-74.6
14,Cc1ccc(-c2nn3c(C)nnc3s2)cc1NC(=O)c1ccco1,-11.7
15,CCc1ccc(OCC(=O)Nc2ccc(S(=O)(=O)Nc3cc(C)on3)cc2)c(Br)c1,-19.7
16,Cc1ccc(N(C(=O)CNC(=O)c2ccco2)C(C(=O)NC2CCCC2)c2cccnc2)c(C)c1 (stereo not drawn),10.1
17,O=C1CCN(Cc2ccccc2)CCN1[C@H](COc1ccccc1)c1ccccc1,-57.9
18,CC(=O)Nc1ccc2c(c1)OCCOCCOc1cc(NC(C)=O)ccc1OCCO2,-4.52
19,CCN(CC)S(=O)(=O)c1ccc(N2CCCCC2)c(NC(=O)c2ccncc2)c1,-29.5
20,COc1ccccc1NC(=O)C1CCCN(S(=O)(=O)c2ccc(-n3cnnn3)cc2)C1 (stereo not drawn),-46.8
21,COCCNC(=O)C1CCC(CNS(=O)(=O)c2c(C)cc(C)cc2C)CC1 (stereo not drawn),7.72
